From PubChem BioAssay (EPA / NIEHS)
Results filed as inconclusive are left out. The source holds several records for some structures; these can differ, active in one and inactive in another. The source made the active and inactive calls. The calls were made as follows: active = hit-call score of the fitted dose curve at least 0.9, where 1 is the maximum; inconclusive = response in the unintended direction; inactive = score below 0.9.

Target: human IkappaB Kinase alpha (IKKa), CHUK (gene 1147) (UniProt O15111)
Sequence (O15111 whole entry, looked up): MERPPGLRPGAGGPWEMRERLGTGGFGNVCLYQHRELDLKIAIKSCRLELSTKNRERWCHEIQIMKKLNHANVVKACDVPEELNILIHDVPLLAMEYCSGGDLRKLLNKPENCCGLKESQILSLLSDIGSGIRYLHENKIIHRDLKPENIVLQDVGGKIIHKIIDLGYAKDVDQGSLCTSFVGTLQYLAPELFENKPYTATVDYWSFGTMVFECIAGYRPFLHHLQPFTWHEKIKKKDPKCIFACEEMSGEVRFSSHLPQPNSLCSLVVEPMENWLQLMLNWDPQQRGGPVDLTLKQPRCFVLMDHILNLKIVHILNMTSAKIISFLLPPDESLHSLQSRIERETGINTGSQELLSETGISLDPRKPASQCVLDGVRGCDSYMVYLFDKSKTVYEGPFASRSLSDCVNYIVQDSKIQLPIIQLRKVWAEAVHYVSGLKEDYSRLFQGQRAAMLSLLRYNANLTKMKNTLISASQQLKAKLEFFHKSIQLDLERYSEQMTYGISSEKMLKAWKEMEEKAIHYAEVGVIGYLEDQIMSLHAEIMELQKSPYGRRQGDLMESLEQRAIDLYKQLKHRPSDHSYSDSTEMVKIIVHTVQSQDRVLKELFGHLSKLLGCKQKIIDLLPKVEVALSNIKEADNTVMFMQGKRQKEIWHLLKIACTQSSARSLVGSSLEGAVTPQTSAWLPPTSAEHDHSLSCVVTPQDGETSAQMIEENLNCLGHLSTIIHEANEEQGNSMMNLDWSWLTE
Assay: NVS_ENZ_hIKKa: NovaScreen (NVS) Enzymatic Assay for human IkappaB Kinase alpha (IKKa) (AID 2283167)
Experimental: NVS_ENZ_hIKKa is a biochemical, single-readout assay that uses extracted gene-proteins in a cell-free assay. Measurements were taken 1 hour after chemical dosing in a 384-well plate.NVS_ENZ_hIKKa is one of one assay component(s) measured or calculated from the NVS_ENZ_hIKKa assay. It is designed to make measurements of enzyme activity, a form of enzyme reporter, as detected with fluorescence intensity signals by Fluorescence and electrophoretic mobility shift technology.Data from the assay component NVS_ENZ_hIKKa was analyzed into 1 assay endpoint. This assay endpoint, NVS_ENZ_hIKKa, was analyzed in the positive analysis fitting direction relative to DMSO as the negative control and baseline of activity. Using a type of enzyme reporter, loss-of-signal activity can be used to understand changes in the enzymatic activity as they relate to the gene CHUK. Furthermore, this assay endpoint can be referred to as a primary readout, because this assay has produced multiple assay endpoints where this one serves a enzymatic activity function. To generalize the intended target to other relatable targets, this assay endpoint is annotated to the kinase intended target family, where the subfamily is serine/threonine kinase.
Binding assays used specific radioligands (tritiated, iodinated) with non-radioactive competitive displacement ligands in agonist or antagonist protocols (as indicated) and various reference compounds and inhibitors to titrate specific binding to receptors and transporters. Most enzyme assays (CYPs, kinases, phosphatases, proteases, HDACs) used recombinant protein and specific substrates (fluorescence mostly, some colorimetric and radioactive) and inhibitors, followed by a biochemical separation of substrate and product. All assays for the biochemical HTS were initially run in duplicate at a single concentration (10 uM for CYP450 assays and 25 uM for all others). Assay-chemical combinations meeting a pre-defined threshold (e.g., 30% inhibition and other criteria defined below) were then run in singleton concentration-response format with maximum concentration of 20 uM for CYPs and 50 uM for all others. Each assay was run with positive and negative controls, and concurrent controls on every plate. The follow-up (secondary) screen tested active chemical-pairs in concentration series, as well as a few additional assays not tested in the primary screen, some selected negative inactives, and several cases re-run in the concentration series for confirmatory purposes.

Compound	outcome	AC50
CCc1c(C(=O)NN2CCCCC2)nn(-c2ccc(Cl)cc2Cl)c1-c1ccc(Br)cc1	inactive	–
CCN(CC)CCNc1ccc(CNC=O)c2sc3ccc(OC)cc3c(=O)c12	inactive	–
CN(C)c1ccc(N=NS(=O)(=O)O)cc1	inactive	–
O=C(OCCOCCOC(=O)c1ccccc1)c1ccccc1	inactive	–
S=C([S-])NCCNC(=S)[S-].[Mn+2]	–	30.1 µM (active)
CCCC(CCC)C(=O)O	inactive	–
CCCCCCCCCCCCc1ccccc1S(=O)(=O)O	–	31.7 µM (active)
O=c1[nH]cnc2c1ncn2[C@H]1CC[C@@H](CO)O1	inactive	–
CC/C(=C(\c1ccccc1)c1ccc(OCCN(C)C)cc1)c1ccccc1	inactive	–
CCCCCCCC/C=C\CCCCCCCC(=O)OC[C@@H](O)[C@H]1OC[C@H](O)[C@H]1O	inactive	–
S=C(S)NCCNC(=S)S.[Mn+2].[S-]C([S-])=NCCN=C([S-])[S-].[Zn+2]	inactive	18.2 µM (active)
